Data from the supplement of paper PMC8728848.
The full list was thinned out, with the strongest signals kept by preference.

Experiments:
Assay in all cases: glycan array binding signal (z-score within array); higher = stronger binding
Conditions in all cases: glycan notation: IUPAC condensed, linker removed
[1] = target: Fuc(a1-2)Gal(b1-4)GlcNAc(b1-6)GalNAc
Summary of the method: (§1)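 Glycan array binding is given as a within-array Z-score, which can be read as non-binding when negative. The arrays, 3228 of them, came from the Consortium for Functional Glycomics database and were retained only where the protein sequence was available. Z-scores were averaged across arrays of the same protein sequence at different concentrations or buffers and across linkers.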

[2] = target: Fuc(a1-2)[Gal(a1-4)]Gal(b1-4)GlcNAc
Summary of the method: as §1

[3] = target: Fuc(a1-2)[GalNAc(a1-3)]Gal
Summary of the method: as §1

[4] = target: Fuc(a1-2)[GalNAc(a1-3)]Gal(b1-4)GlcNAc(b1-2)Man
Summary of the method: as §1

[5] = target: Fuc(a1-3)GlcNAc
Summary of the method: as §1

[6] = target: Fuc(a1-3)[Gal(b1-4)]GlcNAc(b1-2)Man
Summary of the method: as §1

[7] = target: Fuc(a1-3)[Gal(b1-4)]GlcNAc(b1-3)Gal(b1-4)[Fuc(a1-3)]GlcNAc(b1-3)Gal(b1-4)[Fuc(a1-3)]GlcNAc
Summary of the method: as §1

[8] = target: Gal(a1-2)Gal
Summary of the method: as §1

[9] = target: Gal(a1-3)Gal(b1-4)Glc
Summary of the method: as §1

[10] = target: Gal(b1-3)GlcNAc(b1-2)Man(a1-3)[Gal(b1-3)GlcNAc(b1-2)Man(a1-6)]Man(b1-4)GlcNAc(b1-4)[Fuc(a1-6)]GlcNAc
Summary of the method: as §1

[11] = target: Gal(b1-3)[Fuc(a1-4)]GlcNAc(b1-3)Gal(b1-4)[Fuc(a1-3)]GlcNAc
Summary of the method: as §1

[12] = target: Gal(b1-4)GlcNAc(b1-2)Man(a1-3)[Gal(b1-4)GlcNAc(b1-2)Man(a1-6)]Man(b1-4)GlcNAc(b1-4)[Fuc(a1-6)]GlcNAc
Summary of the method: as §1

[13] = target: Gal(b1-4)GlcNAc(b1-2)[Gal(b1-4)GlcNAc(b1-6)]Man(a1-6)[Gal(b1-4)GlcNAc(b1-2)Man(a1-3)]Man(b1-4)GlcNAc(b1-4)[Fuc(a1-6)]GlcNAc
Summary of the method: as §1

[14] = target: Gal(b1-4)GlcNAc(b1-3)Gal(b1-3)GlcNAc
Summary of the method: as §1

[15] = target: Gal(b1-4)GlcNAc(b1-3)Gal(b1-4)GlcNAc(b1-2)Man(a1-3)[Gal(b1-4)GlcNAc(b1-3)Gal(b1-4)GlcNAc(b1-2)Man(a1-6)]Man(b1-4)GlcNAc(b1-4)[Fuc(a1-6)]GlcNAc
Summary of the method: as §1

[16] = target: Gal(b1-4)GlcNAc(b1-3)Gal(b1-4)GlcNAc(b1-3)Gal(b1-4)GlcNAc
Summary of the method: as §1

[17] = target: Gal(b1-4)GlcNAc(b1-3)Gal(b1-4)GlcNAc(b1-3)Gal(b1-4)GlcNAc(b1-3)Gal(b1-4)GlcNAc(b1-3)Gal(b1-4)GlcNAc(b1-2)Man(a1-3)[Gal(b1-4)GlcNAc(b1-3)Gal(b1-4)GlcNAc(b1-3)Gal(b1-4)GlcNAc(b1-3)Gal(b1-4)GlcNAc(b1-3)Gal(b1-4)GlcNAc(b1-2)Man(a1-6)]Man(b1-4)GlcNAc(b1-4)[Fuc(a1-6)]GlcNAc
Summary of the method: as §1

[18] = target: Gal(b1-4)GlcNAc(b1-3)GalNAc
Summary of the method: as §1

[19] = target: Gal(b1-4)GlcNAc6P
Summary of the method: as §1

[20] = target: GalNAc(a1-3)GalNAc(b1-3)Gal(a1-4)Gal(b1-4)GlcNAc
Summary of the method: as §1

[21] = target: GalNAc(b1-3)Gal(a1-4)Gal(b1-4)GlcNAc
Summary of the method: as §1

[22] = target: GalNAc(b1-4)GlcNAc(b1-2)Man(a1-3)[GalNAc(b1-4)GlcNAc(b1-2)Man(a1-6)]Man(b1-4)GlcNAc(b1-4)GlcNAc
Summary of the method: as §1

[23] = target: GlcA3S(b1-3)Gal(b1-4)GlcNAc(b1-2)Man
Summary of the method: as §1

[24] = target: GlcNAc(a1-4)Gal(b1-3)GlcNAc
Summary of the method: as §1

[25] = target: GlcNAc(b1-2)Man(a1-3)[GlcNAc(b1-2)Man(a1-6)]Man(b1-4)GlcNAc(b1-4)GlcNAc
Summary of the method: as §1

[26] = target: GlcNAc(b1-2)Man(a1-3)[GlcNAc(b1-2)Man(a1-6)]Man(b1-4)GlcNAc(b1-4)[Fuc(a1-6)]GlcNAc
Summary of the method: as §1

[27] = target: GlcNAc(b1-2)[GlcNAc(b1-4)]Man(a1-3)[GlcNAc(b1-4)][GlcNAc(b1-2)Man(a1-6)]Man(b1-4)GlcNAc(b1-4)GlcNAc
Summary of the method: as §1

[28] = target: GlcNAc(b1-2)[GlcNAc(b1-6)]Man(a1-6)[GlcNAc(b1-2)Man(a1-3)]Man(b1-4)GlcNAc(b1-4)[Fuc(a1-6)]GlcNAc
Summary of the method: as §1

[29] = target: GlcNAc(b1-3)Gal(b1-4)GlcNAc(b1-2)Man(a1-3)[GlcNAc(b1-3)Gal(b1-4)GlcNAc(b1-2)Man(a1-6)]Man(b1-4)GlcNAc(b1-4)[Fuc(a1-6)]GlcNAc
Summary of the method: as §1

[30] = target: GlcNAc(b1-3)Gal(b1-4)GlcNAc(b1-3)Gal(b1-4)GlcNAc(b1-2)Man(a1-3)[GlcNAc(b1-3)Gal(b1-4)GlcNAc(b1-3)Gal(b1-4)GlcNAc(b1-2)Man(a1-6)]Man(b1-4)GlcNAc(b1-4)[Fuc(a1-6)]GlcNAc
Summary of the method: as §1

[31] = target: Man(a1-3)[Man(a1-6)]Man(b1-4)GlcNAc(b1-4)[Fuc(a1-6)]GlcNAc
Summary of the method: as §1

[32] = target: MurNAc(b1-4)GlcNAc
Summary of the method: as §1

[33] = target: Neu5Ac(a2-3)Gal(b1-3)GalNAc(b1-4)[Neu5Ac(a2-3)]Gal(b1-4)Glc
Summary of the method: as §1

[34] = target: Neu5Ac(a2-3)Gal(b1-3)GlcNAc(b1-2)Man(a1-3)[GlcNAc(b1-4)][Neu5Ac(a2-3)Gal(b1-3)GlcNAc(b1-2)Man(a1-6)]Man(b1-4)GlcNAc(b1-4)GlcNAc
Summary of the method: as §1

[35] = target: Neu5Ac(a2-3)Gal(b1-3)[Fuc(a1-4)]GlcNAc(b1-3)Gal(b1-3)[Fuc(a1-4)]GlcNAc
Summary of the method: as §1

[36] = target: Neu5Ac(a2-3)Gal(b1-4)GlcNAc(b1-3)Gal(b1-4)GlcNAc(b1-3)GalNAc
Summary of the method: as §1

[37] = target: Neu5Ac(a2-3)Gal(b1-4)GlcNAc(b1-3)Gal(b1-4)GlcNAc(b1-3)[Neu5Ac(a2-3)Gal(b1-4)GlcNAc(b1-3)Gal(b1-4)GlcNAc(b1-6)]GalNAc
Summary of the method: as §1

[38] = target: Neu5Ac(a2-3)Gal(b1-4)GlcNAc(b1-6)GalNAc
Summary of the method: as §1

[39] = target: Neu5Ac(a2-3)Gal(b1-4)GlcNAc(b1-6)[Gal(b1-3)]GalNAc
Summary of the method: as §1

[40] = target: Neu5Ac(a2-3)Gal(b1-4)GlcNAc(b1-6)[Neu5Ac(a2-3)Gal(b1-3)]GalNAc
Summary of the method: as §1

[41] = target: Neu5Ac(a2-3)Gal(b1-4)GlcNAc6S
Summary of the method: as §1

[42] = target: Neu5Ac(a2-6)Gal(b1-4)GlcNAc(b1-2)Man(a1-3)[Neu5Ac(a2-6)Gal(b1-4)GlcNAc(b1-2)Man(a1-6)]Man(b1-4)GlcNAc(b1-4)[Fuc(a1-6)]GlcNAc
Summary of the method: as §1

[43] = target: Neu5Ac(a2-6)Gal(b1-4)GlcNAc(b1-3)Gal(b1-3)GlcNAc
Summary of the method: as §1

[44] = target: Neu5Ac(a2-8)Neu5Ac(a2-3)Gal(b1-4)Glc
Summary of the method: as §1

[45] = target: Neu5Ac(a2-8)Neu5Ac(a2-3)[GalNAc(b1-4)]Gal(b1-4)Glc
Summary of the method: as §1

[46] = target: Neu5Gc(b2-6)Gal(b1-4)GlcNAc
Summary of the method: as §1

APVPVTKLVCDGDTYKCTAYLDFGDGRWVAQWDTNVFHTG [PhoSpL (Pholiota squarrosa)]
glycan array binding signal (z-score) [1]: -0.46
glycan array binding signal (z-score) [2]: 0.637
glycan array binding signal (z-score) [3]: -0.032
glycan array binding signal (z-score) [4]: 0.067
glycan array binding signal (z-score) [5]: -0.427
glycan array binding signal (z-score) [6]: -0.336
glycan array binding signal (z-score) [7]: -0.179
glycan array binding signal (z-score) [8]: -0.168
glycan array binding signal (z-score) [9]: 0.101
glycan array binding signal (z-score) [10]: 6.05
glycan array binding signal (z-score) [11]: -0.256
glycan array binding signal (z-score) [12]: 13.4
glycan array binding signal (z-score) [13]: 8.42
glycan array binding signal (z-score) [14]: 0.027
glycan array binding signal (z-score) [15]: 1.94
glycan array binding signal (z-score) [16]: -0.517
glycan array binding signal (z-score) [17]: 0.488
glycan array binding signal (z-score) [18]: -0.135
glycan array binding signal (z-score) [19]: -0.747
glycan array binding signal (z-score) [20]: 0.539
glycan array binding signal (z-score) [21]: 0.249
glycan array binding signal (z-score) [22]: 1.41
glycan array binding signal (z-score) [23]: -0.16
glycan array binding signal (z-score) [24]: -0.307
glycan array binding signal (z-score) [25]: -0.238
glycan array binding signal (z-score) [26]: 4.77
glycan array binding signal (z-score) [27]: -0.113
glycan array binding signal (z-score) [28]: 4.35
glycan array binding signal (z-score) [29]: 2.47
glycan array binding signal (z-score) [30]: 1.44
glycan array binding signal (z-score) [31]: 6.32
glycan array binding signal (z-score) [32]: -0.337
glycan array binding signal (z-score) [33]: 0.143
glycan array binding signal (z-score) [34]: -0.151
glycan array binding signal (z-score) [35]: -0.57
glycan array binding signal (z-score) [36]: 0.1
glycan array binding signal (z-score) [37]: -0.169
glycan array binding signal (z-score) [38]: -0.386
glycan array binding signal (z-score) [39]: 0.254
glycan array binding signal (z-score) [40]: -0.322
glycan array binding signal (z-score) [41]: 0.087
glycan array binding signal (z-score) [42]: 4.01
glycan array binding signal (z-score) [43]: -0.422
glycan array binding signal (z-score) [44]: -0.197
glycan array binding signal (z-score) [45]: -0.373
glycan array binding signal (z-score) [46]: 0.132
